High-throughput results (PubChem)
Only a selection was taken, and hits are over-represented in it overall.
Methyltransferases: Primary Screen for Target Class Profiling of Small Molecule Inhibitors of Methyltransferases; purified enzyme, MTase-Glo SAH luminescence; active compounds read low; calls only at 40 µM; 3.9% of 25,000 active; call rule not given here
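Each enzyme was reacted with SAM and its substrate, with compounds tested once at 40 uM; SAH formed was read by MTase-Glo luminescence.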
* marks the source's active call; other numbers are inactive results; i = inactive; + = active, no number. % is set by controls: 0 for no effect and ±100 for the full control effect.

SMILES	Methyltransferases
COC(=O)c1ccc2nc(C[C@@H]3C[C@@H](C(C)C)[C@H](CNC(=O)c4cccnc4)C=C3C)[nH]c2c1	i
CN1CCN(CCOc2cc(OC3CCOCC3)c3c(Nc4c(Cl)ccc5c4OCO5)ncnc3c2)CC1	+
Cc1c(C)c(NCC(=O)N(C)C2CCN(Cc3ccc(C(N)=O)cc3)CC2)c(C)c(C)c1N	i
CCc1ccccc1NS(=O)(=O)c1ccc2[nH]c3c(c2c1)CCCC3	i
CC(C)CNC(=O)c1ccc2c(=O)n(CC(C)C)c3nnc(SCC(=O)c4ccccc4)n3c2c1	i
CN(C)CCCNc1nc(CN2CCN(C(c3ccc(Cl)cc3)c3ccc(Cl)cc3)CC2)nc2ccccc12	+
O=C(CCn1ccc2cc(S(=O)(=O)N3CCCCC3)ccc21)NCCC1=CCCCC1	i
CCc1ccccc1NC(=O)Cn1nc2cc(C)nc(Nc3ccc(F)cc3)n2c1=O	i
Cc1cc2c(cc3n2CC(C)(C(=O)NC2CCCCCCC2)N(C2CCCCC2)C3=O)o1 (configuration not stated)	i
Cc1ccc(NC(=O)Cn2nc3n(Cc4ccc(F)cc4)c(=O)c4ccccc4n3c2=O)cc1C	i
CN(Cc1ccco1)C(=O)c1cc2n(n1)CC(C)(C(=O)NC1CCCCC1)N(C)C2=O (configuration not stated)	i
COc1ccc(-c2nc3ccccc3[nH]2)cc1	+
Cc1ccc(-c2nnn3c2nc(NCCC(C)C)c2ccccc23)cc1	i
CCCC[C@@]1(C2CCCC2)Cc2cc(OCC(=O)O)c(Cl)c(Cl)c2C1=O	+
Cc1ccc(NC(=O)CCc2nnc3n(CCCOC(C)C)c(=O)c4ccccc4n23)cc1C	i
CCOc1ccc(N2C(=O)c3cc(C(=O)OC)nn3CC2(C)C(=O)NC2CCCCC2)cc1 (configuration not stated)	i
Cc1ccc(-c2n[nH]n3c2nc(=O)c2ccc(C(=O)NCc4cccnc4)cc23)cc1	i
COC(=O)c1cc2n(n1)CC(C)(C(=O)NC1CCC(C)CC1)N(c1ccc(F)cc1C)C2=O (configuration not stated)	i
Cc1cc(C)cc(N2C(=O)c3ccc(-c4ccco4)n3CC2(C)C(=O)NCc2ccc(Cl)cc2)c1 (configuration not stated)	i
COc1cccc(N2CCN(C(=O)CCC[C@@H]3[C@H]4CCCN5CCC[C@@H](CN3C)[C@@H]45)CC2)c1	i
Cc1ccc(N2C(=O)c3cc4sccc4n3CC2(C)C(=O)NC2CCCCCC2)c(C)c1 (configuration not stated)	i
O=c1nc2c(-c3ccccc3Cl)n[nH]n2c2ccc(Cl)cc12	i
Cc1cc2c(N3CCCC3)nc(N3CCCC3)nc2n1C	+
CCN(CC)CCCCCCNc1cc(OC)cc2c(C)ccnc12	+
COc1ccc(CNC(=O)O[C@H]2COCCN(c3nc4ccccc4o3)C2)cc1	i
SMILES	Methyltransferases
O=C(Nc1ccc(F)cc1)c1ccnc2[nH]ccc12	i
O=C(Cn1ccc2cc(S(=O)(=O)N3CCCCC3)ccc21)NC1CC1	i
COCCNC(=O)CCCc1nnc2n3nc(-c4ccccc4)nc3c3ccccc3n12	i
CCc1nc(C(N)=O)c(Nc2ccc(N3CCC(N4CCN(C)CC4)CC3)c(OC)c2)nc1NC1CCOCC1	+
O=C1c2ccccc2C(=O)c2cc(S(=O)(=O)N(CCO)CCO)ccc21	+
CC(=O)Nc1c2n(c3ccc(F)cc13)CC(C)(C(=O)NCCC(C)C)N(Cc1ccccc1)C2=O (configuration not stated)	i
CC(N)(C(=O)O)c1ccc(C(=O)O)cc1 (configuration not stated)	i
CC1(C(=O)NC2CCCCC2)Cn2c(cc3ccccc32)C(=O)N1Cc1cccs1 (configuration not stated)	i
CNc1nccc(-c2cccnc2Oc2cc(C(=O)Nc3cccc(C(F)(F)F)c3)ccc2C)n1	i
Cc1c[nH]c2nccc(Oc3c(F)cc(Nc4cc(Cl)nc(N)n4)cc3F)c12	+
O=C(CCc1nnc2n(CCc3ccccc3)c(=O)c3ccccc3n12)N1CCN(c2ncccn2)CC1	i
COc1cccc(NC(=O)N2CCn3cccc3C2C)c1 (configuration not stated)	i
C=C1C(=O)OC2/C=C(\C)CC/C=C(\C=O)C(OC)C(OC(=O)C(C)CC)C12 (configuration not stated)	+
NCC1CCN(c2nccc(-c3ccc4ccccc4c3)n2)CC1	i
Cc1cc2c(cc1S(=O)(=O)Nc1cccc(C)c1C)n(C)c(=O)n2C	i
CCOC(=O)c1cc2n(n1)CC(C)(C(=O)NC1CCCCC1)N(c1ccccc1OC)C2=O (configuration not stated)	i
COc1ccccc1CN1C(=O)c2cc3sccc3n2CC1(C)C(=O)NC1CCC(C)CC1 (configuration not stated)	i
O=C(/C=C/c1ccc(O)c(O)c1)O[C@@H]1[C@@H](O)[C@H](OC2CCCCC2O)O[C@H](CO)[C@H]1O (some centres not stated)	i
O=C(O[C@H]1[C@H](Oc2ccc(O)cc2CO)O[C@H](CO)[C@@H](O)[C@@H]1O)c1ccccc1	i
O=C(NCCN1CCN(c2cccc3ccc(O)cc23)CC1)c1ccc(F)cc1	i
CC(C)NC(=O)c1ccc2c(=O)n(Cc3ccccc3)c3nn(CC(=O)NC4CCCC4)c(=O)n3c2c1	i
Clc1ccc(Cn2c(CN3CCCC3)nc3ccccc32)cc1	i
Cc1cc(NC(=O)CN(C)S(=O)(=O)c2ccc3[nH]c4c(c3c2)CCCC4)ccc1Br	i
CC(C)Cn1c(=O)c2ccccc2n2c(CCC(=O)NC3CC3)nnc12	i
CCN1CCN(c2ccc(Nc3ccc(-c4ccc(C(N)=O)cc4)n4ncnc34)cc2)CC1	+
SMILES	Methyltransferases
COc1ccc(-c2nnc(-c3ccc(Cl)c(S(=O)(=O)N4CCC(C)CC4)c3)o2)cc1OC	i
COc1cc2ncnc(Nc3cccc(I)c3)c2cc1OC	+
COCCCNC(=O)c1ccc(Cn2c(=O)c3ccccc3n(Cc3ccc(C(C)C)cc3)c2=O)cc1	i
Cc1cc(C)cc(NC(=O)Cn2nc3n(CC(C)C)c(=O)c4ccccc4n3c2=O)c1	i
CN1CCN(c2ccc(C(=O)Nc3n[nH]c4ccc(Cc5cc(F)cc(F)c5)cc34)c(NC3CCOCC3)c2)CC1	i
Cc1cn(-c2cc(NC(=O)c3ccc(C)c(Nc4nccc(-c5cnccn5)n4)c3)cc(C(F)(F)F)c2)cn1	i
COc1cncc(Nc2cnc3ccc(-c4ccccc4OC)nn23)c1	i
CCCn1c(=O)c2ccccc2n2c(=O)n(CC(=O)Nc3cccc(F)c3)nc12	i
